Data on 37 molecules can be found in paper PMC9911399, “Two distinct binding modes provide the RNA-binding protein RbFox with extraordinary sequence specificity”.

Residue numbers refer to the chain shown, from its start. Whole data set: some 16,000 sequences, median “ka relative to ugcaugu” near 0.096, cut for the highest 2% near 0.35. What follows is part of a selection rich in the highest values, with near analogues and random picks from the rest.

The chains are these.
T1: RBFOX1 RRM RbFoxmut (Fox-RRM*) (Homo sapiens, UniProt Q9NWB1 109-208, R118D;E147R;N151S;E152T)
T1 sequence: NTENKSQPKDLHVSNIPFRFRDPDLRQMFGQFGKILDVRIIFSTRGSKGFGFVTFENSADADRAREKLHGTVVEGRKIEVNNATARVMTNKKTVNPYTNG

B1: UAGCUUA (DNA:RNA)
RNA: GGGAGACCGGAAUUCAGAUUGUCCUAGCUUAUUAAAUCCCGUCGUAGCCACCA
DNA 1: CAATCTGAATTCCGGTCTCCC
DNA 2: TGGTGGCTACGACGGGATT
B2: GUUAGGG (DNA:RNA)
RNA: GGGAGACCGGAAUUCAGAUUGUCCGUUAGGGUUAAAUCCCGUCGUAGCCACCA
DNA 1: CAATCTGAATTCCGGTCTCCC
DNA 2: TGGTGGCTACGACGGGATT
B3: ACCGGAG (DNA:RNA)
RNA: B2 RNA with G25A, U26C, U27C, A28G, G30A
DNA 1: CAATCTGAATTCCGGTCTCCC
DNA 2: TGGTGGCTACGACGGGATT
B4: AAUUGGC (DNA:RNA)
RNA: B2 RNA with G25A, U26A, A28U, G31C
DNA 1: CAATCTGAATTCCGGTCTCCC
DNA 2: TGGTGGCTACGACGGGATT
B5: ACCACUC (DNA:RNA)
RNA: B2 RNA with G25A, U26C, U27C, G29C, G30U, G31C
DNA 1: CAATCTGAATTCCGGTCTCCC
DNA 2: TGGTGGCTACGACGGGATT
B6: UGUAUCU (DNA:RNA)
RNA: B2 RNA with G25U, U26G, G29U, G30C, G31U
DNA 1: CAATCTGAATTCCGGTCTCCC
DNA 2: TGGTGGCTACGACGGGATT
B7: UAUGUCG (DNA:RNA)
RNA: B1 RNA with G27U, C28G, U30C, A31G
DNA 1: CAATCTGAATTCCGGTCTCCC
DNA 2: TGGTGGCTACGACGGGATT
B8: UGUCAUG (DNA:RNA)
RNA: B1 RNA with A26G, G27U, U29A, A31G
DNA 1: CAATCTGAATTCCGGTCTCCC
DNA 2: TGGTGGCTACGACGGGATT
B9: UGUUAUC (DNA:RNA)
RNA: B1 RNA with A26G, G27U, C28U, U29A, A31C
DNA 1: CAATCTGAATTCCGGTCTCCC
DNA 2: TGGTGGCTACGACGGGATT
B10: UGUUAUG (DNA:RNA)
RNA: B2 RNA with G25U, U26G, A28U, G29A, G30U
DNA 1: CAATCTGAATTCCGGTCTCCC
DNA 2: TGGTGGCTACGACGGGATT
B11: GGCUAUC (DNA:RNA)
RNA: B2 RNA with U26G, U27C, A28U, G29A, G30U, G31C
DNA 1: CAATCTGAATTCCGGTCTCCC
DNA 2: TGGTGGCTACGACGGGATT
B12: GGCUAUG (DNA:RNA)
RNA: B2 RNA with U26G, U27C, A28U, G29A, G30U
DNA 1: CAATCTGAATTCCGGTCTCCC
DNA 2: TGGTGGCTACGACGGGATT
B13: CUGUAUC (DNA:RNA)
RNA: B1 RNA with U25C, A26U, C28U, U29A, A31C
DNA 1: CAATCTGAATTCCGGTCTCCC
DNA 2: TGGTGGCTACGACGGGATT
B14: UGUCAUC (DNA:RNA)
RNA: B1 RNA with A26G, G27U, U29A, A31C
DNA 1: CAATCTGAATTCCGGTCTCCC
DNA 2: TGGTGGCTACGACGGGATT
B15: CGUCAUG (DNA:RNA)
RNA: B2 RNA with G25C, U26G, A28C, G29A, G30U
DNA 1: CAATCTGAATTCCGGTCTCCC
DNA 2: TGGTGGCTACGACGGGATT
B16: UGUCCUG (DNA:RNA)
RNA: B1 RNA with A26G, G27U, U29C, A31G
DNA 1: CAATCTGAATTCCGGTCTCCC
DNA 2: TGGTGGCTACGACGGGATT
B17: CGUCCUG (DNA:RNA)
RNA: B2 RNA with G25C, U26G, A28C, G29C, G30U
DNA 1: CAATCTGAATTCCGGTCTCCC
DNA 2: TGGTGGCTACGACGGGATT
B18: UUGGUUA (DNA:RNA)
RNA: B1 RNA with A26U, C28G
DNA 1: CAATCTGAATTCCGGTCTCCC
DNA 2: TGGTGGCTACGACGGGATT
B19: AUGACAU (DNA:RNA)
RNA: B2 RNA with G25A, U27G, G29C, G30A, G31U
DNA 1: CAATCTGAATTCCGGTCTCCC
DNA 2: TGGTGGCTACGACGGGATT
B20: CAAGGUA (DNA:RNA)
RNA: B1 RNA with U25C, G27A, C28G, U29G
DNA 1: CAATCTGAATTCCGGTCTCCC
DNA 2: TGGTGGCTACGACGGGATT
B21: UCUUGCG (DNA:RNA)
RNA: B2 RNA with G25U, U26C, A28U, G30C
DNA 1: CAATCTGAATTCCGGTCTCCC
DNA 2: TGGTGGCTACGACGGGATT
B22: UCUAAUU (DNA:RNA)
RNA: B2 RNA with G25U, U26C, G29A, G30U, G31U
DNA 1: CAATCTGAATTCCGGTCTCCC
DNA 2: TGGTGGCTACGACGGGATT
B23: AUACAAA (DNA:RNA)
RNA: B1 RNA with U25A, A26U, G27A, U29A, U30A
DNA 1: CAATCTGAATTCCGGTCTCCC
DNA 2: TGGTGGCTACGACGGGATT
B24: GGAUCUA (DNA:RNA)
RNA: B1 RNA with U25G, A26G, G27A, C28U, U29C
DNA 1: CAATCTGAATTCCGGTCTCCC
DNA 2: TGGTGGCTACGACGGGATT
B25: GUCCCCG (DNA:RNA)
RNA: B2 RNA with U27C, A28C, G29C, G30C
DNA 1: CAATCTGAATTCCGGTCTCCC
DNA 2: TGGTGGCTACGACGGGATT
B26: UGCUAUG (DNA:RNA)
RNA: B1 RNA with A26G, G27C, C28U, U29A, A31G
DNA 1: CAATCTGAATTCCGGTCTCCC
DNA 2: TGGTGGCTACGACGGGATT
B27: CCCUGUA (DNA:RNA)
RNA: B1 RNA with U25C, A26C, G27C, C28U, U29G
DNA 1: CAATCTGAATTCCGGTCTCCC
DNA 2: TGGTGGCTACGACGGGATT
B28: GUCCUGU (DNA:RNA)
RNA: B2 RNA with U27C, A28C, G29U, G31U
DNA 1: CAATCTGAATTCCGGTCTCCC
DNA 2: TGGTGGCTACGACGGGATT
B29: UGUAUGU (DNA:RNA)
RNA: B2 RNA with G25U, U26G, G29U, G31U
DNA 1: CAATCTGAATTCCGGTCTCCC
DNA 2: TGGTGGCTACGACGGGATT
B30: CGCUAUG (DNA:RNA)
RNA: B2 RNA with G25C, U26G, U27C, A28U, G29A, G30U
DNA 1: CAATCTGAATTCCGGTCTCCC
DNA 2: TGGTGGCTACGACGGGATT
B31: UGCUAUC (DNA:RNA)
RNA: B1 RNA with A26G, G27C, C28U, U29A, A31C
DNA 1: CAATCTGAATTCCGGTCTCCC
DNA 2: TGGTGGCTACGACGGGATT
B32: GGUCAUC (DNA:RNA)
RNA: B2 RNA with U26G, A28C, G29A, G30U, G31C
DNA 1: CAATCTGAATTCCGGTCTCCC
DNA 2: TGGTGGCTACGACGGGATT
B33: GGUCAUG (DNA:RNA)
RNA: B2 RNA with U26G, A28C, G29A, G30U
DNA 1: CAATCTGAATTCCGGTCTCCC
DNA 2: TGGTGGCTACGACGGGATT
B34: CUGUGUA (DNA:RNA)
RNA: B1 RNA with U25C, A26U, C28U, U29G
DNA 1: CAATCTGAATTCCGGTCTCCC
DNA 2: TGGTGGCTACGACGGGATT
B35: CUGUAUG (DNA:RNA)
RNA: B2 RNA with G25C, U27G, A28U, G29A, G30U
DNA 1: CAATCTGAATTCCGGTCTCCC
DNA 2: TGGTGGCTACGACGGGATT
B36: UGUAGGU (DNA:RNA)
RNA: B2 RNA with G25U, U26G, G31U
DNA 1: CAATCTGAATTCCGGTCTCCC
DNA 2: TGGTGGCTACGACGGGATT
B37: GUCAUGU (DNA:RNA)
RNA: B2 RNA with U27C, G29U, G31U
DNA 1: CAATCTGAATTCCGGTCTCCC
DNA 2: TGGTGGCTACGACGGGATT

This assay has as its target T1, RBFOX1 RRM RbFoxmut (Fox-RRM*). Description: EMSA; HiTS-Eq, 1 nM pool, 10 min; buffer printed only for the single-RNA assays: 10 mM Tris pH 7.5, 150 mM NaCl, 3.4 mM EDTA, 0.001% NP-40, 30 C. Conditions: tags: His6 N-terminal (pET28a); label: 5' 32P. Put shortly: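 Purified RbFox RRM, wild type or mutant, was incubated for 10 min in 50 µL with 1 nM of a 5′-radiolabelled RNA pool carrying 7 randomized nucleotides, whose flanks were annealed to DNA oligonucleotides, over a series of increasing protein concentrations. Unbound RNA was resolved on 8% native PAGE, cut out, reverse-transcribed, barcoded by PCR and sequenced on an Illumina HiSeq 2500. Relative association constants were derived from changes in read counts for each RNA species versus the control reaction and normalised to the cognate motif.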
In general terms: In EMSA bound probe runs differently from free probe, usually more slowly.
B1: the binding signal is 0.134 KA relative to UGCAUGU.

For B2, the binding signal is 0.0712 KA relative to UGCAUGU.

With B3, the binding signal is 0.0806 KA relative to UGCAUGU.

Turning to B4, the binding signal was 0.114 KA relative to UGCAUGU.

B5: the binding signal is 0.0459 KA relative to UGCAUGU.

Take B6: the binding signal was 0.296 KA relative to UGCAUGU.

For the molecule B7, the binding signal is 0.133 KA relative to UGCAUGU.

For B8, the binding signal is 0.597 KA relative to UGCAUGU.

Consider B9, for which the binding signal was 0.351 KA relative to UGCAUGU.

In the case of B10, the binding signal was 1.04 KA relative to UGCAUGU.

With B11, the binding signal is 0.226 KA relative to UGCAUGU.

As to B12, the binding signal was 0.405 KA relative to UGCAUGU.

On to B13, for which the binding signal was 0.362 KA relative to UGCAUGU.

As to B14, the binding signal was 0.183 KA relative to UGCAUGU.

For B15, the binding signal was 0.275 KA relative to UGCAUGU.

In the case of B16, the binding signal is 0.133 KA relative to UGCAUGU.

B17: the binding signal is 0.132 KA relative to UGCAUGU.

Regarding B18, the binding signal was 0.155 KA relative to UGCAUGU.

Turning to B19, the binding signal was 0.0668 KA relative to UGCAUGU.

Regarding B20, the binding signal is 0.124 KA relative to UGCAUGU.

In the case of B21, the binding signal is 0.168 KA relative to UGCAUGU.

In the case of B22, the binding signal is 0.0829 KA relative to UGCAUGU.

For the molecule B23, the binding signal was 0.0876 KA relative to UGCAUGU.

With B24, the binding signal was 0.154 KA relative to UGCAUGU.

As for B25, the binding signal was 0.0635 KA relative to UGCAUGU.

For B26, the binding signal was 0.863 KA relative to UGCAUGU.

In the case of B27, the binding signal was 0.201 KA relative to UGCAUGU.

As to B28, the binding signal is 0.135 KA relative to UGCAUGU.

With B29, the binding signal was 0.914 KA relative to UGCAUGU.

In the case of B30, the binding signal is 0.184 KA relative to UGCAUGU.

With B31, the binding signal was 0.255 KA relative to UGCAUGU.

On to B32, for which the binding signal was 0.152 KA relative to UGCAUGU.

In the case of B33, the binding signal is 0.512 KA relative to UGCAUGU.

Regarding B34, the binding signal was 0.281 KA relative to UGCAUGU.

Regarding B35, the binding signal is 1.11 KA relative to UGCAUGU.

Turning to B36, the binding signal is 0.126 KA relative to UGCAUGU.

Take B37: the binding signal was 0.288 KA relative to UGCAUGU.
